This is part of a sample that, as a whole, favours compounds with a hit. Of some 83,000 tested, about 20% had one in any assay.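 Step 1: grow cells in 96-well plates. Step 2: add test compound at a single concentration. Step 3: incubate 48 h. Step 4: record percent growth.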 The source made the active and inactive calls.
Each molecule was assayed on NCI-H460 lung (assay: NCI-60 one-dose screen, 48 h (100 = growth as untreated, 0 = no growth, -100 = all killed)). Conditions: 10 µM unless noted.
Protocol: Growth inhibition of the NCI-H460 human Non-Small Cell Lung tumor cell line is measured as a screen for anti-cancer activity. Cells are grown in 96 well plates and exposed to the test compound for 48 hours. Compounds are tested at a single concentration, which is 10^-5 M for most compounds. The reported endpoint is percent growth (GI% or GIPRCNT), where numbers from 0 - 100% represent growth inhibition, and numbers from -100% - 0 represent cell death. For example, a value of 40 represents 60% growth inhibition. A value of 0 means no net growth occurred over the course of the experiment. A value of -40 indicates 40% of cells at the beginning of the experiment died by the end of the experiment. A value of -100 means all cells are dead at the end of the experiment.
NCI-60 Human Tumor Cell Lines Screen was performed using the standard one-dose NCI protocol, which is described in more detail at https://dtp.cancer.gov/discovery_development/nci-60/default.htm.
Compounds with GIPRCNT values below 10 were considered active. Activity score was based on GIPRCNT using the following formula: […]
Score is 0 for GIPRCNT values of 100 or above, 50 for GIPRCNT values of 0, and 100 for GIPRCNT values of -100.
`Cc1nn(-c2ccccc2)c2nc3nc4c(c(N)c3c(-c3ccc(Cl)cc3)c12)CCCC4` was tested, and the growth was 97.4% (inactive). For `COC(=O)c1c2c(c(C)[n+]([O-])c1C)C(=O)C=C(NCc1ccc(F)cc1)C2=O`, the growth was -0.65% (active). With `Cc1ccc2c(N/N=C\c3ccco3)cc(C)nc2n1` the growth was 34.1% (inactive). For `CN1CCc2c(c3ccccc3c3ccccc23)C1`, the growth was 27.7% (inactive). For `CCCC1=NNC(=O)C1`, the growth was 109% (inactive). For `O=[N+]([O-])c1cc2c(cc1Br)C1C(C3C2C(Cl)(Cl)C(Cl)=C(Cl)C3(Cl)Cl)C(Cl)(Cl)C(Cl)=C(Cl)C1(Cl)Cl` (stereo not given), the growth was 107% (inactive). For `Cn1c2ccccc2c2nn(C(=O)c3ccccc3)c(=O)nc21`, the growth was 105% (inactive). `Brc1ccccc1Nc1ccc2nnc(-c3ccncc3)n2n1` was tested, and the growth was 104% (inactive). With `NC1=NC(c2ccccc2OS(=O)(=O)c2ccc(Br)cc2)n2c(nc3ccccc32)N1` (stereo not given) the growth was 97.6% (inactive). In the case of `COc1cccc(C2CC(=O)Nc3cc4c(cc32)CCC4)c1OC` (stereo not given), the growth is reported as 61.8% (inactive). With `FCOC(C(F)(F)F)C(F)(F)F` the growth was 111% (inactive). With `COc1ccc(-c2[nH]ncc2Nc2cc(OC)c(OC)c(OC)c2)cc1` the growth was 14.1% (inactive). For `CCCCOC(=O)C1OC(Oc2ccc3c(C)cc(=O)oc3c2)[C@@H](OC(C)=O)C(OC(C)=O)C1OC(C)=O` (stereo not given in full), the growth was 105% (inactive). `COc1ccc(C2CC(c3cc(OC)c(OC)c(OC)c3)=NN2c2ccc(S(N)(=O)=O)cc2)cc1` (stereo not given) was tested, and the growth was 58.8% (inactive). For `CC1SC(c2ccc(Cl)cc2)N(CCc2cccs2)C1=O` (stereo not given), the growth was -24.4% (active). In the case of `COc1cc(/C=N/NC(=O)c2cnn3c2NC(c2ccccc2)C3)cc(OC)c1OC` (stereo not given), the growth is reported as 26.7% (inactive). With `CC(C)(C)CC(C)(C)N(CSc1ccc(Cl)cc1)CSc1ccc(Cl)cc1` the growth was 42.9% (inactive). With `C(=C\c1ccccc1)/CN1CCN(C(c2ccccc2)c2ccccc2)CC1` the growth was 96.5% (inactive). In the case of `CCCCNNC(=O)c1ccc(Br)cc1`, the growth is reported as 50.1% (inactive). `COc1ccccc1/C=C/C(=O)/C=C/c1ccccc1O` was tested, and the growth was -58.2% (active). `COC(=O)CCC(=O)c1ccccc1` was tested, and the growth was 106% (inactive). In the case of `COc1ccc(-c2c3c(N)c4c(nc3nc3c2c(C)nn3-c2ccccc2)CCCCC4)cc1`, the growth is reported as 82.8% (inactive). In the case of `COc1nc2c(cc1S(=O)(=O)c1ccccc1)CCc1c-2cnn1-c1ccccc1Cl`, the growth is reported as 67% (inactive). With `Nc1nc(N)c(N=Nc2c(Br)cc(S(N)(=O)=O)cc2Br)c(N)n1` the growth was 105% (inactive). In the case of `CCCCc1ccc(C(O)(CCN2CC3CCC(CC3)C2)c2ccccc2)cc1` (stereo not given), the growth is reported as 107% (inactive). In the case of `O=C1NC(=O)C2(CCCC2C(=O)O)N1` (stereo not given), the growth is reported as 106% (inactive). `O=C(Nc1nc2ccccc2[nH]1)C(=O)Nc1nc2ccccc2[nH]1` was tested, and the growth was 98.5% (inactive). With `COC(=O)c1c2c(c(C)[n+]([O-])c1C)C(=O)C=C(NCc1ccc(F)c(Cl)c1)C2=O` the growth was -38.7% (active). With `COc1ccccc1-n1c(SCc2cc(OC)c(OC)c(OC)c2)nc2ccc(Cl)cc2c1=O` the growth was 10.8% (inactive). For `CS(=O)(=O)Nc1cccc(C(=O)NCc2ccc(N3CCOCC3)cc2)c1`, the growth was 109% (inactive). With `CCOC(=O)c1cc2c(n(C)c1=O)-c1cnn(-c3ccc(OC)cc3)c1CC2` the growth was 108% (inactive). With `CCN(c1ccc(C(=O)N2CCN(c3ccccc3)CC2)cc1)S(C)(=O)=O` the growth was 108% (inactive). With `COC(=O)c1c2c(c(C)[n+]([O-])c1C)C(=O)C(NCc1ccc(O)cc1)=CC2=O` the growth was -3.38% (active). For `CN(C)C(=S)SCN1C(=O)c2ccc([N+](=O)[O-])cc2S1(=O)=O`, the growth was 103% (inactive). In the case of `O=S(=O)(OCCO)c1ccccc1`, the growth is reported as 113% (inactive). `O=C(N/N=C/c1ccc(F)cc1)c1[nH]c2ccc(I)cc2c1-c1ccccc1` was tested, and the growth was 1.78% (active). For `COc1cc(-c2nc(SC(C)C)nc(Nc3cccc(C)c3)c2C#N)cc(OC)c1OC`, the growth was 108% (inactive). `CCCCCCCC/C=C\CCCCCCCCOc1cccc(CC(=O)NCC[N+]2(C)CCCCC2)c1` was tested, and the growth was 40.1% (inactive). `C=C[C@H]1C[C@@H]2C[C@@H]3[C@H]4C/C=C\C(=O)NCCCC5NC(=O)C(=C(O)/C=C/[C@@H]4CC(=O)[C@H]3[C@@H]2[C@H]1C)C5=O` (stereo not given in full) was tested, and the growth was -69.4% (active). With `Cc1cc(C)c(S(=O)O)c(C)c1` the growth was 109% (inactive).

From PubChem BioAssay (NCI)
